According to the supplement of paper PMC10849652:
The full data set covers some 7,900 targets. This sample favours those with a hit. About 0.6% of all pairs of compound and target were hits.

Key:
Experiment in all cases: log2 fold change, soluble protein after heating vs DMSO (PISA); higher = thermal stabilisation; K562 cells, 10 uM, 30 min; active = over 0.2 and 3.5 SD of the protein, either way, in both replicates (recomputed)
[1] = compound: CS(=O)(=O)c1ccc(-c2cnc(N)c(C(=O)Nc3ccccc3)n2)cc1
In short: (§1)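 K562 cells (2×10^6 cells/mL) were treated with 10 μM compound for 30 min, and aliquots were heated for 3 min over 48°C-58°C. Pooled aliquots were extracted in PBS with 0.5% NP-40 at 4°C, and the supernatant after 21,000xg for 90 min was measured by TMTpro 16plex LC-MS/MS with channel sums equalised. Reported thermal stability, relative to control samples and from duplicates, is a log2 fold change.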

crizotinib = compound: C[C@@H](Oc1cc(-c2cnn(C3CCNCC3)c2)cnc1N)c1c(Cl)ccc(F)c1Cl [crizotinib]
In short: as §1

[2] = compound: C[C@@H]1COCCN1C2=NC(=NC(=C2)C3(CC3)S(=O)(=O)C)C4=C5C=CNC5=CC=C4
In short: as §1

[3] = compound: C[C@H](C1=CC=C(C=C1)C(=O)NC2=C3C=CNC3=NC=C2)N
In short: as §1

duvelisib = compound: C[C@H](Nc1ncnc2nc[nH]c12)c1cc2cccc(Cl)c2c(=O)n1-c1ccccc1 [duvelisib]
In short: as §1

gandotinib = compound: Cc1cc(Nc2cc(CN3CCOCC3)c3nc(C)c(Cc4ccc(Cl)cc4F)n3n2)n[nH]1 [gandotinib]
In short: as §1

tozasertib = compound: Cc1cc(Nc2cc(N3CCN(C)CC3)nc(Sc3ccc(NC(=O)C4CC4)cc3)n2)n[nH]1 [tozasertib]
In short: as §1

[4] = compound: Cc1cc(SCc2sc(-c3ccc(C(F)(F)F)cc3)nc2C)ccc1OCC(=O)O
In short: as §1

doramapimod = compound: Cc1ccc(-n2nc(C(C)(C)C)cc2NC(=O)Nc2ccc(OCCN3CCOCC3)c3ccccc23)cc1 [doramapimod]
In short: as §1

ispinesib = compound: Cc1ccc(C(=O)N(CCCN)[C@@H](c2nc3cc(Cl)ccc3c(=O)n2Cc2ccccc2)C(C)C)cc1 [ispinesib]
In short: as §1

Measured: log2 fold change

MAP3K20 (UniProt Q9NYL2)
inactive: [1] -0.003 | crizotinib -0.01 | [2] -0.065 | [3] 0.059 | duvelisib -0.022 | gandotinib -0.025 | tozasertib 0.002 | [4] 0.053 | doramapimod -0.072 | ispinesib -0.141

MDN1 (UniProt Q9NU22)
inactive: [1] -0.072 | crizotinib -0.135 | [2] 0.094 | [3] 0.002 | duvelisib 0.024 | gandotinib -0.156 | tozasertib -0.052 | [4] 0.063 | doramapimod -0.005 | ispinesib -0.117

KIF2C (UniProt Q99661)
Chain of UniProt Q99661 (Q99661 whole entry, looked up): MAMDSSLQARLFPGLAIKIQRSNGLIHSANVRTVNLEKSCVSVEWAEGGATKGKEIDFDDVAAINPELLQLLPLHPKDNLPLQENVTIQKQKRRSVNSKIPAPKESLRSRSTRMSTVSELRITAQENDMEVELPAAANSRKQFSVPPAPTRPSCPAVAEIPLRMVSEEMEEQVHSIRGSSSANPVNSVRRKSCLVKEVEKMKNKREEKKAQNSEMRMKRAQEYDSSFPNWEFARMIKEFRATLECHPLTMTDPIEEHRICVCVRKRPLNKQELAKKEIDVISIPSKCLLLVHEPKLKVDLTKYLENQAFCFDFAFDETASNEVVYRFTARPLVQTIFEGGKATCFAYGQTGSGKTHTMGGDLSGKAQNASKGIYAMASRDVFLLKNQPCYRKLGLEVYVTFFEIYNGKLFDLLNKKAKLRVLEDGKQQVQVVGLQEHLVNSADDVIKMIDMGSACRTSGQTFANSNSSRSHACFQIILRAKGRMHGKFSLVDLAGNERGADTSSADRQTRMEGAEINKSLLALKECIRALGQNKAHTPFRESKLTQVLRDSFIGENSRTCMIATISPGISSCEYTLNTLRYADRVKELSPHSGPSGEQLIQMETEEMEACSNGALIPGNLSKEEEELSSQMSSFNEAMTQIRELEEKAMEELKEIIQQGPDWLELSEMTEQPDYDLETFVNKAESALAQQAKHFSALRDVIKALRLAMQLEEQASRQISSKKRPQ
inactive: [1] -0.016 | crizotinib -0.171 | [2] -0.028 | [3] 0.012 | duvelisib -0.048 | gandotinib -0.065 | tozasertib -0.035 | [4] 0.082 | doramapimod 0.007 | ispinesib -0.028

IPO11 isoform 2 (UniProt Q9UI26)
Chain of UniProt Q9UI26 (Q9UI26 whole entry, looked up): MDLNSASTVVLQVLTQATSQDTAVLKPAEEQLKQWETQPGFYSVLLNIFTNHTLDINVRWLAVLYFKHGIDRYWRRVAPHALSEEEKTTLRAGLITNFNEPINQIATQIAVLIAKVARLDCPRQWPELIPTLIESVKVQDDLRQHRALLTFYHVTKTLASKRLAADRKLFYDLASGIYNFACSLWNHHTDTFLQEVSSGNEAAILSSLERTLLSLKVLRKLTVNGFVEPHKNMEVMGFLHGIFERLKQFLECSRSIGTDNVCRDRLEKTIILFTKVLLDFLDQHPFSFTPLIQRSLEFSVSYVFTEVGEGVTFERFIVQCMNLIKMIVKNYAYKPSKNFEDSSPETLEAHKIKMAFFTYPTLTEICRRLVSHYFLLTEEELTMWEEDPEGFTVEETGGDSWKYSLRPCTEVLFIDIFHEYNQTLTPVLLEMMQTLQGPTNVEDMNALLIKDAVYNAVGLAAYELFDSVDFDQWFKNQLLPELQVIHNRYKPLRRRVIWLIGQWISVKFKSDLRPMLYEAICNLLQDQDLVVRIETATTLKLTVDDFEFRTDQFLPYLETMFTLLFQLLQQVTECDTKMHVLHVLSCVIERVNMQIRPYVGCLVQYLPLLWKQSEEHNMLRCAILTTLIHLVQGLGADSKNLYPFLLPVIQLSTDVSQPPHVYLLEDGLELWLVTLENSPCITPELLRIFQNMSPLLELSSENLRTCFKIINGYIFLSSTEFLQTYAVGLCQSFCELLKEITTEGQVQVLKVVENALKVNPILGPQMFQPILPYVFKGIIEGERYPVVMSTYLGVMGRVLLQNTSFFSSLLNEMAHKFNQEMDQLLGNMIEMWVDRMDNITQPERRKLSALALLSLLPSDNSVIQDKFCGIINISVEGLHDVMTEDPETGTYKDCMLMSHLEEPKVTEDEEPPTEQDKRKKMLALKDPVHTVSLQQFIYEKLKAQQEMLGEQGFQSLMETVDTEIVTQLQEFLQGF
inactive: [1] 0.037 | crizotinib 0 | [2] -0.015 | [3] -0.082 | duvelisib 0.041 | gandotinib -0.076 | tozasertib 0.025 | [4] 0.007 | doramapimod -0.028 | ispinesib 0.051

MARK3 (UniProt P27448)
Chain of UniProt P27448 (P27448 whole entry, looked up): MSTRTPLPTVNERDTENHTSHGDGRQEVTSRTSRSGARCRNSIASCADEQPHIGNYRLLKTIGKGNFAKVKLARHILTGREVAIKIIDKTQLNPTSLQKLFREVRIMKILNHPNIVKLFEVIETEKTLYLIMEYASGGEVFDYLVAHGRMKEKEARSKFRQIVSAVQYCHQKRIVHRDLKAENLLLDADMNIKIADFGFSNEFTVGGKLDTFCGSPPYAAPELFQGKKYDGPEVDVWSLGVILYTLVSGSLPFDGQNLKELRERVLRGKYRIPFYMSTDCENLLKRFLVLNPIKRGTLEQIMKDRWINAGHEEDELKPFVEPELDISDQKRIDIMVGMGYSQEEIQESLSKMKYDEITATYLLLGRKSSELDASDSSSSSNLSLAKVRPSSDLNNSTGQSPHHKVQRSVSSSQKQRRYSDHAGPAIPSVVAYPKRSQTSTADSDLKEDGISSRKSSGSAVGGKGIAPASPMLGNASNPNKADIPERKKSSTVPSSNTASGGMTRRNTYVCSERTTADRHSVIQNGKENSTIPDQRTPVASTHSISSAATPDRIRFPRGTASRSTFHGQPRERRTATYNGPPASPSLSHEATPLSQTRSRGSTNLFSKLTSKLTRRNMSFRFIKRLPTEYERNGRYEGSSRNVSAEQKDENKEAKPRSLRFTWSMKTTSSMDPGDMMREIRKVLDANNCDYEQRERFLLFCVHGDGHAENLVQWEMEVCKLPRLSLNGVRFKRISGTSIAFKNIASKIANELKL
active: crizotinib -0.394
inactive: [1] -0.042 | [2] -0.039 | [3] 0.063 | duvelisib -0.013 | gandotinib -0.194 | tozasertib -0.187 | [4] 0.089 | doramapimod 0.073 | ispinesib -0.173

MGST3 (UniProt O14880)
inactive: [1] 0.058 | crizotinib 0.119 | [2] -0.013 | [3] -0.075 | duvelisib -0.002 | gandotinib -0.006 | tozasertib -0.018 | [4] -0.054 | doramapimod -0.031 | ispinesib 0.03

MFN2 (UniProt O95140)
inactive: [1] 0.028 | crizotinib -0.109 | [2] 0 | [3] 0.022 | duvelisib -0.048 | gandotinib 0.028 | tozasertib -0.013 | [4] 0.041 | doramapimod 0.039 | ispinesib -0.208

MAP4 (UniProt P27816)
Chain of UniProt P27816 (P27816 whole entry, looked up): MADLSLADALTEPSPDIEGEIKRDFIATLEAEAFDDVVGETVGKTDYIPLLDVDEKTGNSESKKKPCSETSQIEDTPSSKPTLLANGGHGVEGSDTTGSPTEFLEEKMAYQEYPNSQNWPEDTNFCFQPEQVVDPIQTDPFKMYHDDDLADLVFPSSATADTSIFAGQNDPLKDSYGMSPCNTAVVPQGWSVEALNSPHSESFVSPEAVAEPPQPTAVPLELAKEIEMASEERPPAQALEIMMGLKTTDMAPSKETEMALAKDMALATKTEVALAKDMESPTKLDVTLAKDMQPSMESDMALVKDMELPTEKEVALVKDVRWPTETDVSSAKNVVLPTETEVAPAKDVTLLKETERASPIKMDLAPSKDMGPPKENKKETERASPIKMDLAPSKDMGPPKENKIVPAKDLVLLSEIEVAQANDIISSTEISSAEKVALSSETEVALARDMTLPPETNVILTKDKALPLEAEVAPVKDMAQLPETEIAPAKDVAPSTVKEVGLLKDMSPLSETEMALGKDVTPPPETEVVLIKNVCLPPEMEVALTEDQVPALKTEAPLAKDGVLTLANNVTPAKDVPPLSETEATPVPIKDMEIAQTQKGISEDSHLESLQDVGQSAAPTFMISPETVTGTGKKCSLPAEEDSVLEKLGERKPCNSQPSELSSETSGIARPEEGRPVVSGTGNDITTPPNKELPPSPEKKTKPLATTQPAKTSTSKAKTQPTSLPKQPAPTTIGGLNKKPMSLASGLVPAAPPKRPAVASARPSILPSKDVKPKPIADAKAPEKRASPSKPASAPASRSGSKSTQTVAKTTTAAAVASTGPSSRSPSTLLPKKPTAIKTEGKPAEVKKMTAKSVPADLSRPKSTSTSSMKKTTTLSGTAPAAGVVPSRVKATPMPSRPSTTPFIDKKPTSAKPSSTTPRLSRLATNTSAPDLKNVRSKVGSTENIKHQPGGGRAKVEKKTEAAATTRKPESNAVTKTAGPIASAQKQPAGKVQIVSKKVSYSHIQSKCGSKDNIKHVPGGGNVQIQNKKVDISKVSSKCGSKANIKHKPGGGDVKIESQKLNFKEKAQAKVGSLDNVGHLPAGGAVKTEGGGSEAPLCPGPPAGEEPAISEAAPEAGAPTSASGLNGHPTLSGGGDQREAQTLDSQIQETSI
inactive: [1] -0.004 | crizotinib 0.012 | [2] -0.025 | [3] -0.035 | duvelisib -0.03 | gandotinib 0.006 | tozasertib -0.023 | [4] -0.051 | doramapimod 0.008 | ispinesib -0.014

KIFBP (UniProt Q96EK5)
Chain of UniProt Q96EK5 (Q96EK5 whole entry, looked up): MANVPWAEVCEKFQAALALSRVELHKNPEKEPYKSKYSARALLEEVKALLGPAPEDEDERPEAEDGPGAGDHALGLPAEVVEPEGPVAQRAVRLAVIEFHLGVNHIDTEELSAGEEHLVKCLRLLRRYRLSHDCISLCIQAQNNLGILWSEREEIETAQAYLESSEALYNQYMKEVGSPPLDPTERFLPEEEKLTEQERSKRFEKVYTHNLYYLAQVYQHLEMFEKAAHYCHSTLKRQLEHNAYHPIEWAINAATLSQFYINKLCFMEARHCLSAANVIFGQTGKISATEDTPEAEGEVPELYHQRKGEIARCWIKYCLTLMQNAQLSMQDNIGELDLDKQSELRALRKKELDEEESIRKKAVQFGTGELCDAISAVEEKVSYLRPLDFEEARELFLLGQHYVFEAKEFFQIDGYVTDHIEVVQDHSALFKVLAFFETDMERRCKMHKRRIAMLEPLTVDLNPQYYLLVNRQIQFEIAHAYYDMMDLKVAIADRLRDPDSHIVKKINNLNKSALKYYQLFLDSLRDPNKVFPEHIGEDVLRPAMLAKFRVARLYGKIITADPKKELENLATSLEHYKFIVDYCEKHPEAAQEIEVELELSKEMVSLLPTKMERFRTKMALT
inactive: [1] -0.036 | crizotinib -0.025 | [2] 0.079 | [3] 0.08 | duvelisib 0.007 | gandotinib -0.051 | tozasertib 0.065 | [4] 0.085 | doramapimod -0.053 | ispinesib -0.139

MAD2L1 (UniProt Q13257)
Chain of UniProt Q13257 (Q13257 whole entry, looked up): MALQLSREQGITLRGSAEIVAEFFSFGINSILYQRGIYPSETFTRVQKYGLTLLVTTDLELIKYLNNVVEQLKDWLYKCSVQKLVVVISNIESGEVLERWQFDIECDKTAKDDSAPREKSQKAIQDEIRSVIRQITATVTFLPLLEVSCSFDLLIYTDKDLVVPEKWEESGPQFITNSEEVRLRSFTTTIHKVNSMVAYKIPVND
inactive: [1] 0.02 | crizotinib -0.076 | [2] 0.092 | [3] -0.004 | duvelisib 0.024 | gandotinib -0.139 | tozasertib 0.101 | [4] 0.037 | doramapimod 0.034 | ispinesib -0.023

LYN (UniProt P07948)
inactive: [1] -0.023 | crizotinib -0.142 | [2] -0.101 | [3] -0.01 | duvelisib 0.118 | gandotinib -0.015 | tozasertib -0.085 | [4] 0.132 | doramapimod 0.065 | ispinesib -0.094

LTV1 (UniProt Q96GA3)
inactive: [1] 0.006 | crizotinib -0.143 | [2] -0.189 | [3] 0.294 | duvelisib -0.087 | gandotinib 0.199 | tozasertib 0.035 | [4] 0.009 | doramapimod 0.128 | ispinesib -0.271

KIF1B isoform 4 (UniProt O60333)
inactive: [1] 0.002 | crizotinib -0.067 | [2] 0.048 | [3] 0.035 | duvelisib 0.011 | gandotinib -0.043 | tozasertib 0.03 | [4] 0.052 | doramapimod 0.029 | ispinesib -0.149

LDLR (UniProt P01130)
inactive: [1] -0.005 | [2] -0.05 | [3] -0.045 | duvelisib -0.05 | gandotinib -0.038 | tozasertib -0.088 | [4] -0.094 | doramapimod -0.017 | ispinesib -0.052
active: crizotinib -0.363

MCL1 (UniProt Q07820)
inactive: [1] -0.079 | crizotinib 0.043 | [2] -0.158 | [3] -0.006 | duvelisib 0.052 | gandotinib 0.042 | tozasertib -0.056 | [4] 0.01 | doramapimod 0.109 | ispinesib -0.441

MIF (UniProt P14174)
inactive: [1] -0.027 | crizotinib 0.025 | [2] 0.111 | [3] -0.048 | duvelisib 0.197 | gandotinib 0.079 | tozasertib -0.019 | [4] -0.025 | doramapimod -0.019 | ispinesib 0.055

LYPLA2 (UniProt O95372)
Chain of UniProt O95372 (O95372 whole entry, looked up): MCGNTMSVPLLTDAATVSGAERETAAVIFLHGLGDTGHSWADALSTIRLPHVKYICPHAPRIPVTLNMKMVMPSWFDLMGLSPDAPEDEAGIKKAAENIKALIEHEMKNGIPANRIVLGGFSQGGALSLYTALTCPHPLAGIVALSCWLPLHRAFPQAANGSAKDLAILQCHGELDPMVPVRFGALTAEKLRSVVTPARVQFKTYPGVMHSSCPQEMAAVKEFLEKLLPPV
inactive: [1] -0.028 | crizotinib 0.005 | [2] 0.299 | [3] -0.08 | duvelisib 0.189 | gandotinib -0.094 | tozasertib 0.056 | [4] 0.066 | doramapimod 0.016 | ispinesib 0.172

MICU2 (UniProt Q8IYU8)
inactive: [1] 0.014 | crizotinib -0.173 | [2] -0.026 | [3] 0.108 | duvelisib -0.045 | gandotinib -0.062 | tozasertib -0.036 | [4] 0.035 | doramapimod -0.009 | ispinesib -0.213

KCT2 (UniProt Q8NC54)
Chain of UniProt Q8NC54 (Q8NC54 whole entry, looked up): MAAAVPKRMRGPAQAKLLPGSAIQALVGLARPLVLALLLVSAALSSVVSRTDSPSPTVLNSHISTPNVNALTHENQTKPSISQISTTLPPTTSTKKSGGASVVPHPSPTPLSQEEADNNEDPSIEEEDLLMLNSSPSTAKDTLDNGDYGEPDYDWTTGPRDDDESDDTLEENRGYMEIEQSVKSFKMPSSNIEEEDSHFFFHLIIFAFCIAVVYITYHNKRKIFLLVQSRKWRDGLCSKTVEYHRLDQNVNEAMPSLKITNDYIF
inactive: [1] 0 | crizotinib -0.186 | [2] 0.074 | [3] -0.04 | duvelisib 0.064 | gandotinib 0.038 | tozasertib 0.033 | [4] 0.054 | doramapimod 0.091 | ispinesib -0.118

IRF3 (UniProt Q14653)
inactive: [1] -0.146 | crizotinib 0.007 | [2] 0.056 | [3] -0.027 | duvelisib 0.067 | gandotinib -0.068 | tozasertib 0.039 | [4] 0.053 | doramapimod -0.038 | ispinesib 0.022

LRRFIP1 (UniProt Q32MZ4)
inactive: [1] -0.005 | crizotinib 0.037 | [2] 0 | [3] 0.025 | duvelisib 0.011 | gandotinib 0.056 | tozasertib -0.027 | [4] -0.059 | doramapimod -0.025 | ispinesib -0.019

KHDC4 (UniProt Q7Z7F0)
inactive: [1] 0.045 | crizotinib -0.091 | [2] 0 | [3] -0.074 | duvelisib 0.255 | gandotinib -0.052 | tozasertib 0.013 | [4] 0.207 | doramapimod -0.054 | ispinesib 0.027

KIF21A isoform 4 (UniProt Q7Z4S6)
inactive: [1] 0.092 | crizotinib -0.039 | [2] 0.027 | [3] 0.207 | duvelisib 0.055 | gandotinib -0.001 | tozasertib 0.021 | [4] 0.044 | doramapimod 0.047 | ispinesib -0.153

MFGE8 (UniProt Q08431)
inactive: [1] 0.063 | crizotinib 0.04 | [2] -0.129 | [3] 0.087 | duvelisib -0.052 | gandotinib -0.015 | tozasertib 0.085 | [4] 0.057 | doramapimod 0.046 | ispinesib -0.122

KIF3B (UniProt O15066)
inactive: [1] -0.004 | crizotinib -0.018 | [2] 0.054 | [3] 0.03 | duvelisib 0.05 | gandotinib -0.199 | tozasertib -0.051 | [4] -0.023 | doramapimod 0.076 | ispinesib 0.04

LUC7L3 (UniProt O95232)
active: [3] -0.219
inactive: [1] -0.001 | crizotinib -0.045 | [2] -0.022 | duvelisib -0.001 | gandotinib 0.065 | tozasertib 0.011 | [4] 0.02 | doramapimod 0 | ispinesib 0.099

KPNB1 (UniProt Q14974)
inactive: [1] -0.027 | crizotinib -0.201 | [2] -0.038 | [3] 0.047 | duvelisib -0.045 | gandotinib -0.09 | tozasertib 0.094 | [4] 0.083 | doramapimod 0.026 | ispinesib -0.225

ME2 (UniProt P23368)
active: crizotinib 0.282 | ispinesib 0.334
inactive: [1] -0.027 | [2] -0.048 | [3] 0.009 | duvelisib 0.043 | gandotinib -0.016 | tozasertib -0.001 | [4] -0.002 | doramapimod -0.016

KPNA1 (UniProt P52294)
inactive: [1] -0.021 | crizotinib -0.169 | [2] -0.029 | [3] 0.084 | duvelisib 0.047 | gandotinib 0.01 | tozasertib 0.075 | [4] -0.008 | doramapimod 0.062 | ispinesib -0.012

KNTC1 (UniProt P50748)
inactive: [1] 0.038 | crizotinib -0.178 | [2] -0.002 | [3] 0.045 | duvelisib 0.061 | gandotinib -0.162 | tozasertib 0.014 | [4] 0.012 | doramapimod -0.01 | ispinesib -0.086
